# How the values were obtained:
# Details in all cases: concentration: 1 μM,replicates: in singlicate; n = 1
# CSNK1G1 = test system: CSNK1G1
# CSNK1G2 = test system: CSNK1G2
# CSNK1G3 = test system: CSNK1G3
# CSNK2A1 = test system: CSNK2A1
# CSNK2A2 = test system: CSNK2A2
# CTK = test system: T1, CTK
# T1 construct: gene MATK
# DAPK1 = test system: DAPK1
# DAPK2 = test system: DAPK2
# DAPK3 = test system: DAPK3
# DCAMKL1 = test system: T2, DCAMKL1
# T2 construct: gene DCLK1
# DCAMKL2 = test system: T3, DCAMKL2
# T3 construct: gene DCLK2
# DCAMKL3 = test system: T4, DCAMKL3
# T4 construct: gene DCLK3
# DDR1 = test system: DDR1
# DDR2 = test system: DDR2
# DLK = test system: T5, DLK
# T5 construct: gene MAP3K12
# DMPK2 = test system: T6, DMPK2
# T6 construct: gene CDC42BPG
# DMPK = test system: DMPK
# DRAK1 = test system: T7, DRAK1
# T7 construct: gene STK17A
# DRAK2 = test system: T8, DRAK2
# T8 construct: gene STK17B
# DYRK1A = test system: DYRK1A
# 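Note: KINOMEscan kinase panel screen.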
Compound,%Inh (CSNK1G1) [%],%Inh (CSNK1G2) [%],%Inh (CSNK1G3) [%],%Inh (CSNK2A1) [%],%Inh (CSNK2A2) [%],%Inh (CTK) [%],%Inh (DAPK1) [%],%Inh (DAPK2) [%],%Inh (DAPK3) [%],%Inh (DCAMKL1) [%],%Inh (DCAMKL2) [%],%Inh (DCAMKL3) [%],%Inh (DDR1) [%],%Inh (DDR2) [%],%Inh (DLK) [%],%Inh (DMPK2) [%],%Inh (DMPK) [%],%Inh (DRAK1) [%],%Inh (DRAK2) [%],%Inh (DYRK1A) [%]
CC(C)c1nc(-c2cccc(NS(=O)(=O)c3ccccc3)c2)c(-c2ccnc(Nc3ccc4c(c3)CN(C)CC4)n2)s1 [GSK1649598],19,0,28,0,9,5,30,55,21,0,17,17,100,42,69,61,0,0,0,4
CS(=O)(=O)c1cccc(CNc2nc(Nc3ccc4c(c3)[C@@H]3C[C@@H]4CNC3=O)ncc2C(F)(F)F)c1,0,23,81,34,64,0,27,0,9,48,0,0,0,6,9,0,0,96.3,96.4,6
O=c1[nH]cc(-c2ccc(O)cc2)c2sc(-c3ccncc3)cc12 [GSK1033723],23,0,13,9,24,0,19,27,30,8,6,5,0,25,12,17,78,31,0,90
CCN1CCN(CCCC(=O)Nc2n[nH]c3nc(-c4ccc(O)cc4)c(Br)cc23)CC1 [SB-731579],0,0,0,0,0,34,41,31,61,0,18,99.1,38,41,8,0,89,44,0,38
COc1ccc(Nc2nccc(N3CCC(NC(=O)c4cccc(C#N)c4)C3)n2)cc1 (centres unmarked) [GSK1379730],3,0,0,0,0,0,0,0,4,8,0,0,0,12,40,0,0,2,0,22
Cc1ccc(C(=O)Nc2ccc(Oc3ccc4nc(NC(=O)C5CC5)cn4c3)c(F)c2)c(=O)n1-c1ccccc1,2,0,0,0,0,0,0,0,2,2,0,0,98.2,100,35,0,0,0,1,0
Cc1ccc2c(-c3ccnc(Nc4ccc(C(F)(F)F)cc4)n3)cnn2n1 [GW819776],0,14,0,18,35,24,19,0,25,34,0,0,0,4,0,9,0,37,13,37
CS(=O)(=O)Nc1ccc(-c2ccnc3[nH]ccc23)cc1 [GSK993273],0,0,17,0,16,0,73,54,89,6,0,0,0,0,83,13,51,99.2,20,88
Cl.Nc1n[nH]c2cc(-c3ccccn3)ccc12 [GSK2189892],11,0,31,0,0,0,0,0,19,19,0,0,16,0,4,0,0,37,0,10
Cn1ccc2ncnc(Oc3ccc(NC(=O)Nc4cccc(C(F)(F)F)c4)c(Cl)c3)c21,0,3,0,0,5,0,89,0,0,46,0,7,99.9,99.9,0,0,0,0,0,0

# From paper PMC5540273 (PLoS ONE, 2017)
